# Reference: PubChem BioAssay (NCATS)
# Records with an inconclusive call do not appear. Active and inactive are the calls of the source. Calls follow the shape of the dose curve; as a rule, active = well fitted cell-killing curve with a large enough effect; inconclusive = small, poorly fitted or top-dose-only effect, or effect the other way; inactive = no such curve, though single readings can be large or run the other way.
# Experiment: Quantitative High-Throughput drug screen in 47 multiple myeloma cell lines against the NCATS MIPE library collection: ARP1_JJKsccF8 cell viability assay (AID 1918928; also: nearly all actives have a fitted effect of over 40% in size)
# Settings: ARP1 myeloma cells viability, CellTiter-Glo ATP, 48 h; series mostly up to 45.8 µM; viability: at the top concentration
# In short: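 Cell viability inhibition in this qHTS is measured via ATP content (CellTiter-Glo) after 48 h drug exposure at 37 °C. Wells hold 500 cells; DMSO-treated wells define 100% and medium-only wells 0%.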
# Potency is read from the fitted curve at half-maximal effect.
SMILES,Potency,viability
COC(=O)Nc1ccc(-c2nc(N3CCOCC3)c3cnn(C4CCN(C(=O)OC)CC4)c3n2)cc1,0.662 µM (active),
O=C(NCCCCN1CCOCC1)c1cc2ccccc2o1,,100% (inactive)
CCCCCCCCCCCCCCCC(=O)O[C@H]1[C@@H](O)[C@@H](O)[C@@H]([C@H](NC(=O)[C@@H]2C[C@@H](CCC)CN2C)[C@H](C)Cl)O[C@@H]1SC,,93.5% (inactive)
OCCn1cc(-c2ccc3c(c2)CCC3=NO)c(-c2ccncc2)n1,,78.7% (inactive)
CCC[C@H](N[C@@H](C)C(=O)N1[C@@H]2CCCC[C@H]2C[C@H]1C(=O)O)C(=O)OCC,,103% (inactive)
C[C@@H](O[C@H]1OCCN(Cc2n[nH]c(=O)[nH]2)[C@@H]1c1ccc(F)cc1)c1cc(C(F)(F)F)cc(C(F)(F)F)c1,26.4 µM (active),
C#CCN(C)CC1=Cc2ccccc2Oc2ccccc21,,66.7% (inactive)
CC[C@]1(O)C[C@H]2CN(CCC3=c4ccccc4=N[C]3[C@@](C(=O)OC)(c3cc4c(cc3OC)N(C)[C@H]3[C@@](O)(C(N)=O)[C@H](O)[C@]5(CC)C=CCN6CC[C@]43[C@@H]65)C2)C1,0.0105 µM (active),
CN1CC(=O)NC1=NC(=O)Nc1cccc(Cl)c1,20.9 µM (active),
CCCCC(C)(C)[C@H](O)C=C[C@H]1[C@H](O)CC(=O)[C@H]1CC=CCCCC(=O)O,23.5 µM (active),
COc1cc2c(cc1OC)CC(=O)N(CCCN(C)C[C@H]1Cc3cc(OC)c(OC)cc31)CC2,,93.7% (inactive)
NCc1c[nH]c(=S)n1[C@H]1CCc2c(F)cc(F)cc2C1,18.7 µM (active),
CCNC(=O)Nc1ccc(Oc2ncnc(N)c2C=NOC)cc1Cl,20.9 µM (active),
COc1cc2nccc(Oc3ccc(NC(=O)Nc4ccc(F)cc4F)c(F)c3)c2cc1OC,,69.4% (inactive)
CC(C)c1c(C(=O)Nc2ccccc2)c(-c2ccccc2)c(-c2ccc(F)cc2)n1CC[C@H](O)C[C@@H](O)CC(=O)O,18.7 µM (active),
CSc1cccc(Nc2ncc3cc(-c4c(Cl)cccc4Cl)c(=O)n(C)c3n2)c1,1.87 µM (active),
C[C@@H]1[C@H](C)CC[C@]2(C(=O)O)CC[C@]3(C)C(=CC[C@@H]4[C@@]5(C)CC[C@H](O)C(C)(C)[C@H]5CC[C@]43C)[C@@H]12,42.9 µM (active),
O=c1cc(-c2ccc(O)c(O)c2)oc2cc(O)cc(O)c12,,88.2% (inactive)
C[C@@H]1CC=CC=CC=CC=C[C@@H](O[C@@H]2O[C@H](C)[C@@H](O)[C@H](N)[C@H]2O)C[C@@H]2O[C@](O)(C[C@@H](O)C[C@@H]3O[C@@H]3C=CC(=O)O1)C[C@H](O)[C@@H]2C(=O)O,4.18 µM (active),
CO[C@H]1/C=C\O[C@@]2(C)Oc3c(C)c(O)c4c(O)c(c(C=NN5CCN(C6CCCC6)CC5)c(O)c4c3C2=O)NC(=O)C(C)=CC=C[C@H](C)[C@H](O)[C@@H](C)[C@@H](O)[C@@H](C)[C@H](OC(C)=O)[C@H]1C,10.5 µM (active),

# Experiment: Quantitative High-Throughput drug screen in 47 multiple myeloma cell lines against the NCATS MIPE library collection: ARD_JJKsccE7 cell viability assay (AID 1918929;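 as to viability: 100% = DMSO-only wells and 0% = media-only wells without cells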)
# Settings: ARD myeloma cell line viability, CellTiter-Glo, 48 h; series mostly up to 45.8 µM; viability: at the top concentration
# In short: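 Approved and investigational drugs from MIPE 4.0 were added by pin tool to 500 cells per well. After 48 hours at 37C, ATP-based CellTiter-Glo luminescence indicated remaining viability.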
SMILES,Potency,viability
COC(=O)Nc1ccc(-c2nc(N3CCOCC3)c3cnn(C4CCN(C(=O)OC)CC4)c3n2)cc1,0.526 µM (active),
O=C(NCCCCN1CCOCC1)c1cc2ccccc2o1,,127% (inactive)
OCCn1cc(-c2ccc3c(c2)CCC3=NO)c(-c2ccncc2)n1,13.2 µM (active),
C[C@@H](O[C@H]1OCCN(Cc2n[nH]c(=O)[nH]2)[C@@H]1c1ccc(F)cc1)c1cc(C(F)(F)F)cc(C(F)(F)F)c1,,102% (inactive)
COc1ccc(C=CC(=O)Nc2ccccc2C(=O)O)cc1OC,,118% (inactive)
NC[C@H]1O[C@H](O[C@@H]2[C@@H](O)[C@@H](O[C@H]3O[C@H](CO)[C@@H](O)[C@H](N)[C@@H]3O)[C@H](N)C[C@@H]2N)[C@H](O)[C@@H](O)[C@H]1O,,111% (inactive)
Cn1c(=O)c(Oc2ccc(F)cc2F)cc2cnc(NC3CCOCC3)nc21,0.0074 µM (active),
CC[C@]1(O)C[C@H]2CN(CCC3=c4ccccc4=N[C]3[C@@](C(=O)OC)(c3cc4c(cc3OC)N(C)[C@H]3[C@@](O)(C(N)=O)[C@H](O)[C@]5(CC)C=CCN6CC[C@]43[C@@H]65)C2)C1,0.118 µM (active),
CCCCC(C)(C)[C@H](O)C=C[C@H]1[C@H](O)CC(=O)[C@H]1CC=CCCCC(=O)O,,134% (inactive)
O=C(O)Cc1cccc(OCCCN(Cc2cccc(C(F)(F)F)c2Cl)CC(c2ccccc2)c2ccccc2)c1,,143% (inactive)
COc1cc2c(cc1OC)CC(=O)N(CCCN(C)C[C@H]1Cc3cc(OC)c(OC)cc31)CC2,16.6 µM (active),
NCc1c[nH]c(=S)n1[C@H]1CCc2c(F)cc(F)cc2C1,26.4 µM (active),
CCNC(=O)Nc1ccc(Oc2ncnc(N)c2C=NOC)cc1Cl,5.9 µM (active),
COc1cc2nccc(Oc3ccc(NC(=O)Nc4ccc(F)cc4F)c(F)c3)c2cc1OC,,115% (inactive)
CO[C@H]1C=CO[C@@]2(C)Oc3c(C)c(O)c4c(O)c(c(C=NN5CCN(C)CC5)c(O)c4c3C2=O)NC(=O)C(C)=CC=C[C@H](C)[C@H](O)[C@@H](C)[C@@H](O)[C@@H](C)[C@H](OC(C)=O)[C@H]1C,,136% [at 15.3 µM] (inactive)
Nc1ccn([C@@H]2O[C@H](CO)[C@@H](O)[C@H]2O)c(=O)n1,,87.6% (inactive)
C[C@@H]1[C@H](C)CC[C@]2(C(=O)O)CC[C@]3(C)C(=CC[C@@H]4[C@@]5(C)CC[C@H](O)C(C)(C)[C@H]5CC[C@]43C)[C@@H]12,,112% [at 92.2 µM] (inactive)
CN1C(=O)C[C@H](C(=O)N[C@@H](Cc2cnc[nH]2)C(=O)N2CCC[C@@H]2C(N)=O)NC1=O,,106% (inactive)
O=c1cc(-c2ccc(O)c(O)c2)oc2cc(O)cc(O)c12,,113% (inactive)
FC(F)(F)c1ccc(C=Cc2nc(COc3ccc(CCCCn4ccnn4)cc3)co2)cc1,0.001 µM (active),
C[C@@H]1CC=CC=CC=CC=C[C@@H](O[C@@H]2O[C@H](C)[C@@H](O)[C@H](N)[C@H]2O)C[C@@H]2O[C@](O)(C[C@@H](O)C[C@@H]3O[C@@H]3C=CC(=O)O1)C[C@H](O)[C@@H]2C(=O)O,,145% (inactive)
COc1ccc(-c2oc3c(CC=C(C)C)c(O)cc(O)c3c(=O)c2O)cc1,,145% (inactive)
CO[C@H]1/C=C\O[C@@]2(C)Oc3c(C)c(O)c4c(O)c(c(C=NN5CCN(C6CCCC6)CC5)c(O)c4c3C2=O)NC(=O)C(C)=CC=C[C@H](C)[C@H](O)[C@@H](C)[C@@H](O)[C@@H](C)[C@H](OC(C)=O)[C@H]1C,1.05 µM (active),
